The values that follow come from ChEMBL document CHEMBL3988442, “University of Dundee, Small-Polar-MMV Screening Library” (2021).

The structures appear in SMILES notation.

The target in this experiment is T1, Arginase-2, mitochondrial (Homo sapiens) (UniProt P78540).
T1 sequence (whole entry): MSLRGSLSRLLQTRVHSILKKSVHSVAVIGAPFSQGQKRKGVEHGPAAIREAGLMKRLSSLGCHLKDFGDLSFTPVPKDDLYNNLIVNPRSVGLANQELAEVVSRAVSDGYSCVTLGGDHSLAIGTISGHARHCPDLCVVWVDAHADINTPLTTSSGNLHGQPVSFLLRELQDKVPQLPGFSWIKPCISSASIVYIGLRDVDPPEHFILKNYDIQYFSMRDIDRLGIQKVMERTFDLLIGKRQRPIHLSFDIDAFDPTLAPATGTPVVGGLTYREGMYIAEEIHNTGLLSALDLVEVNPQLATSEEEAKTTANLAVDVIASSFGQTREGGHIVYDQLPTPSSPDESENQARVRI
As to the kind of experiment: in vitro enzyme assay to detect the production of urea directly proportional to the activity of Arginase II. It is filed as functional. Further details: scale not given: in the data most compounds retested in dose-response had high values. To be noted: 30 µM.
Consider `Cc1ccc([C@@H]2CN(S(=O)(=O)N3CCC(C)CC3)C[C@H]2N(C)C)cc1`, for which the Percent Effect turned out to be 7.03%. Turning to `CC(C)CNC(=O)c1cc(Br)c2c(c1)OCCO2`, the Percent Effect turned out to be 3.78%. For the compound `CC1=Nc2c(c(=O)[nH]n2C2CCCC2)C(c2ccc(O)cc2)S1` (stereo not given), the Percent Effect was determined as 5.95%. In the case of `CCOc1cccc(C(=O)N(CCC#N)Cc2ccccn2)c1`, the Percent Effect was determined as 13.5%. Regarding `O=C(Cn1nc2c(cc1=O)CSCC2)N[C@@H](Cc1ccccc1)C(=O)O`, the Percent Effect worked out at 11.3%. In the case of `CNC(=O)[C@H]1C[C@@H]2CN(C(=O)c3ccc(C)o3)C[C@@H]2N1S(C)(=O)=O`, the Percent Effect was found to be 1.62%. In the case of `COCC(=O)N1CCC(c2cncc(-c3cccc(F)c3)n2)CC1`, the Percent Effect is -5.95%.

With `CC(=O)N[C@@H](C)C(=O)NCc1cccnc1Oc1ccccc1F`, the Percent Effect amounted to 2.7%. Consider `COc1ccc(C2SC(C)=Nc3c2c(=O)[nH]n3C2CCCC2)cc1O` (stereo not given), for which the Percent Effect came to 2.7%. `CCCS(=O)(=O)CC(=O)N1CCCC1c1noc(C2CC2)n1` (stereo not given): the Percent Effect was found to be 7.03%. Regarding `CCC(C(=O)NCc1ccncc1)N(c1ccc(F)cc1)S(C)(=O)=O` (stereo not given), the Percent Effect came to 8.11%. As for `CN(C)C(=O)CN1CCC(c2cncc(-c3cccc(Cl)c3)n2)CC1`, the Percent Effect is -0.54%. `Cc1ccc(C(C(=O)O)N2CCCN(Cc3ccccn3)CC2)c(F)c1` (stereo not given): the Percent Effect worked out at 8.11%. For `Cc1ccc(CNCc2nnc3n2CC(C(F)(F)F)CC3)o1` (stereo not given) the value was -7.03%; for `CCCS(=O)(=O)N1C[C@H](N(C)Cc2ccco2)[C@@H]2OCCC[C@@H]21`, 11.3%. As for `CN(Cc1ccco1)[C@@H]1CN(CC2CCOCC2)[C@@H]2CCCO[C@H]12`, the Percent Effect came to 4.87%. For `N#Cc1ccc(OCC(O)CN2CCN(c3nccs3)CC2)cc1` (stereo not given) the value was 5.95%; for `CCOCCNC(=O)c1cc(Br)c2c(c1)OCCO2`, 9.19%. `O=c1[nH]c2c(c(=O)n1C1CCCCC1)CCC2Nc1ccccn1` (stereo not given): the Percent Effect came out at 5.95%. Consider `CC(C)CN1CCC(NC(=O)c2ccc(Cl)cc2Cl)CC1`, for which the Percent Effect is -7.03%. As to `CNC(=O)[C@H]1C[C@@H]2CN(C(=O)c3ccoc3)C[C@@H]2N1S(C)(=O)=O`, the Percent Effect was 10.3%. For the compound `CCOC(=O)Cn1cccc(S(=O)(=O)N2CCCC2)c1=O`, the Percent Effect is -11.3%. On to `CN(C)c1ncccc1CNC(=O)N(Cc1ccccc1F)C1CC1`, for which the Percent Effect turned out to be 8.11%. With `CCCNC(=O)c1cc(Br)c2c(c1)OCCO2`, the Percent Effect is 5.95%. As to `CN1CCC(c2cncc(-c3cccc(Cl)c3)n2)CC1`, the Percent Effect turned out to be 4.87%. As to `CCn1ccnc1C1CCCN(C(=O)c2sc(C)nc2C)C1` (stereo not given), the Percent Effect came to 2.7%. Regarding `CS(=O)(=O)NCCC(=O)N1CCCC1c1noc(C2CC2)n1` (stereo not given), the Percent Effect came to 11.3%.

As to `COc1cccc(C(=O)N2C[C@@H](C(=O)O)[C@H](c3ccccc3C)C2)c1`, the Percent Effect was 5.95%.

As for `CCc1nc(C)c(C(=O)NCC2COc3cc(OC)ccc3C2)o1` (stereo not given), the Percent Effect was 5.95%.

As to `CNC(=O)[C@@H]1CCO[C@@H]2CCN(CCc3ccccc3)C[C@H]21`, the Percent Effect came out at 8.11%. Turning to `Cc1noc(C)c1CN1C[C@@H](N(C)Cc2ccco2)[C@H]2OCCC[C@H]21`, the Percent Effect was determined as 7.03%.

Turning to `COc1ccccc1Oc1ncccc1CNC(=O)C(O)C(F)(F)F` (stereo not given), the Percent Effect stood at 3.78%.

Turning to `COc1ccc(NC2CCc3c2[nH]c(=O)n(C2CCCCC2)c3=O)cc1` (stereo not given), the Percent Effect turned out to be 4.87%.

In the case of `Cc1cc(C)cc(OCC(O)CN2CCN(c3nccs3)CC2)c1` (stereo not given), the Percent Effect worked out at 4.87%. Take `CN(Cc1ccccn1)C1CC2(CCN(Cc3ccccn3)CC2)C1`: the Percent Effect was -16.8%. As for `O=C(O)C1CCN(C(=O)Cn2ccc3c(Cl)cccc32)CC1`, the Percent Effect came out at 10.3%. Turning to `Cn1cc(CN2C[C@@H]3COC[C@]3(C(=O)NCCc3ccccc3)C2)cn1`, the Percent Effect was determined as 12.4%. With `OCCN1CCC(c2cncc(-c3cccc(Cl)c3)n2)CC1`, the Percent Effect was -3.78%.

Turning to `COc1ncccc1CNC(=O)N(Cc1ccccc1F)C1CC1`, the Percent Effect came out at 5.95%. In the case of `COC(=O)c1ccc(C2SC(C)=Nc3c2c(=O)[nH]n3C2CCCC2)cc1` (stereo not given), the Percent Effect worked out at 11.3%.
